From the supplement of paper PMC9023506
Counter-ions that a name gives are not always drawn.

Test system: Danio rerio larvae (5 dpf)
Experiment: startle response to 20-s acoustic pulses, difference vs DMSO (percentage points (treated minus DMSO)); higher = more of the behaviour than the DMSO vehicle control
Conditions: 10 µM; exposure time: 3 h pre-incubation + 3 h imaging
Method: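 5-dpf wild-type zebrafish larvae were imaged in 96-well plates. They were treated with 190 Tocris FDA-approved drugs at 10 µM (1 µl/ml DMSO) for 3 h before and 3 h during imaging at 28.5 °C, 48 larvae per drug. Automated image analysis gave % time moving and optomotor responses. Values are drug group mean minus DMSO vehicle mean (n=844), in percentage points, for 10 behaviours.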

SMILES | startle response to 20-s acoustic pulses
Nc1nc2c(ncn2COCCO)c(=O)[nH]1 [Acyclovir] | 0.665
Cc1cccc(C)c1OCC(C)N (stereo not given) [Mexiletine hydrochloride] | 0.873
NC(=O)c1ncn([C@@H]2O[C@H](CO)[C@@H](O)[C@H]2O)n1 [Ribavirin] | 1.75
CN1CCC[C@@H]1Cc1c[nH]c2ccc(CCS(=O)(=O)c3ccccc3)cc12 [Eletriptan hydrobromide] | 1.42
O=C(Nc1c(Cl)cncc1Cl)c1ccc(OC(F)F)c(OCC2CC2)c1 [Roflumilast] | 1.99
CCc1ccc(CCOc2ccc(CC3SC(=O)NC3=O)cc2)nc1 (stereo not given) [Pioglitazone hydrochloride] | -3.21
NC(=O)N1c2ccccc2C=Cc2ccccc21 [Carbamazepine] | 2.54
Cc1nc(-c2ccc(OCC(C)C)c(C#N)c2)sc1C(=O)O [Febuxostat] | 2.71
CN(C)C(=N)NC(=N)N [Metformin hydrochloride] | -1.12
Cc1ccc(N(CC2=NCCN2)c2cccc(O)c2)cc1 [Phentolamine Mesylate] | -1.56
COc1ccccc1OCCNCC(O)COc1cccc2[nH]c3ccccc3c12 (stereo not given) [Carvedilol] | 4.96
COc1ccccc1OCC(O)CN1CCN(CC(=O)Nc2c(C)cccc2C)CC1 (stereo not given) [Ranolazine dihydrochloride] | 2.42
C#C[C@]1(O)CC[C@H]2[C@@H]3CCC4=CC(=O)CC[C@@H]4[C@H]3CC[C@@]21CC [Levonorgestrel] | -4.51
CCOC(=O)C1=C(COCCN)NC(C)=C(C(=O)OC)C1c1ccccc1Cl (stereo not given) [Amlodipine besylate] | 0.195
Nc1nc2[nH]cc(CCc3ccc(C(=O)N[C@@H](CCC(=O)O)C(=O)O)cc3)c2c(=O)[nH]1 [Pemetrexed] | -4.56
Cc1cn([C@H]2C=C[C@@H](CO)O2)c(=O)[nH]c1=O [Stavudine] | -0.918
CNS(=O)(=O)Cc1ccc2[nH]cc(CCN(C)C)c2c1 [Sumatriptan succinate] | 3.19
CN1CC[C@@H](NC(=O)Nc2ccc(C#N)cc2)C[C@@H]1c1nc2ccccc2[nH]1 | -5.85
CC(C)(C(=O)c1cccnc1)c1cccnc1 [Metyrapone] | 3.51
CN(CCOc1ccc(NS(C)(=O)=O)cc1)CCc1ccc(NS(C)(=O)=O)cc1 [Dofetilide] | 0.873

SMILES | startle response to 20-s acoustic pulses
CN1CCN2c3ncccc3Cc3ccccc3C2C1 (stereo not given) [Mirtazapine] | -5.94
O=C1CCc2ccc(OCCCCN3CCN(c4cccc(Cl)c4Cl)CC3)cc2N1 [Aripiprazole] | -4.17
OCCN(CCO)c1nc(N2CCCCC2)c2nc(N(CCO)CCO)nc(N3CCCCC3)c2n1 [Dipyridamole] | 6.96
CC(C)Nc1cccnc1N1CCN(C(=O)c2cc3cc(NS(C)(=O)=O)ccc3[nH]2)CC1 [Delavirdine mesylate] | -4.51
Nc1nc(Cl)nc2c1ncn2[C@@H]1O[C@H](CO)[C@@H](O)[C@@H]1F [Clofarabine] | 5.05
CC(C)c1nc(N(C)S(C)(=O)=O)nc(-c2ccc(F)cc2)c1/C=C/[C@@H](O)C[C@@H](O)CC(=O)O [Rosuvastatin calcium] | -3.11
Nc1nc(NC2CC2)c2ncn([C@H]3C=C[C@@H](CO)C3)c2n1 [Abacavir hemisulfate] | 6.56
CC(C)[C@H]1CC[C@H](C(=O)N[C@H](Cc2ccccc2)C(=O)O)CC1 [Nateglinide] | 3.57
CC(=O)Nc1ccc(O)cc1 [Acetaminophen] | -1.63
CCCN(CCC)S(=O)(=O)c1ccc(C(=O)O)cc1 [Probenecid] | 1.66
CCCCNc1cc(C(=O)O)cc(S(N)(=O)=O)c1Oc1ccccc1 [Bumetanide] | 3.98
CC(C)(C)NC(=O)[C@@H]1C[C@@H]2CCCC[C@@H]2CN1C[C@@H](O)[C@H](Cc1ccccc1)NC(=O)[C@H](CC(N)=O)NC(=O)c1ccc2ccccc2n1 [Saquinavir mesylate] | 0.0193
CC(=O)S[C@@H]1CC2=CC(=O)CC[C@]2(C)[C@H]2CC[C@@]3(C)[C@@H](CC[C@@]34CCC(=O)O4)[C@H]12 [Spironolactone] | 1.64
CC[C@H]1OC(=O)[C@H](C)[C@@H](O[C@H]2C[C@@](C)(OC)[C@@H](O)[C@H](C)O2)[C@H](C)[C@@H](O[C@@H]2O[C@H](C)C[C@H](N(C)C)[C@H]2O)[C@](C)(O)C[C@@H](C)CN(C)[C@H](C)[C@@H](O)[C@]1(C)O [Azithromycin] | 2.64
CC(=O)O[C@H]1C(=O)[C@@]2(C)[C@H]([C@H](OC(=O)c3ccccc3)[C@]3(O)C[C@H](OC(=O)[C@H](O)[C@@H](NC(=O)c4ccccc4)c4ccccc4)C(C)=C1C3(C)C)[C@]1(OC(C)=O)CO[C@@H]1C[C@@H]2O [Taxol] | -0.529
CCCCc1nc(Cl)c(CO)n1Cc1ccc(-c2ccccc2-c2nnn[nH]2)cc1 [Losartan potassium] | -0.252
COc1cc(N)c(Cl)cc1C(=O)NC1CCN(CCCOc2ccc(F)cc2)CC1OC (stereo not given) [Cisapride] | -0.377
Cc1ccc(NC(=O)c2ccc(CN3CCN(C)CC3)cc2)cc1Nc1nccc(-c2cccnc2)n1 [Imatinib mesylate] | 5.5
Cc1c(-c2ccc(O)cc2)n(Cc2ccc(OCCN3CCCCCC3)cc2)c2ccc(O)cc12 [Bazedoxifene acetate] | -4.17
Cc1ccc(O)c([C@H](CCN(C(C)C)C(C)C)c2ccccc2)c1 [Tolterodine L-tartrate] | -5.76
